Pf Dd2 inh: Plasmodium falciparum Dd2 growth inhibition; P. falciparum Dd2 growth, SYBR Green, 72 h; Potency, µM (titrated, usually from 28.9 µM), for inactives: at the highest dose activity, negative = inhibition, hits mostly inhibitors; 120,000 compounds, 4.3% hits; active = well fitted inhibition curve with a large enough effect;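 note: plate controls were DMSO vehicle for no effect and reference drug for full effect; nearly all actives have a fitted effect of over 65% in size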
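Readout: SYBR Green fluorescence, 485 nm excitation, 535 nm emission, after ~16 h lysis at 37C. Before that, Dd2-infected red cells (2.5% hematocrit) grew 72 h with compound, 29 uM top final concentration.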
The depositor's hits bear a star; i = inactive; ! = not active in a repeat; [ ] = remark or other dose. The sample as a whole holds a higher share of hits than the screen did. Potency is the fitted concentration of half-maximal effect.

SMILES | Pf Dd2 inh
NCCC1CCN(C(=O)Nc2ccccc2F)CC1 | -19.1%
CCCNC(=O)c1ccc2c(c1)N=C(CCC)c1ccccc1S2 | i
COc1ccc(-c2cc3ncc(C(=O)c4cc([N+](=O)[O-])ccc4O)cn3n2)cc1 | -4.0%
Cc1ccc(S(=O)(=O)c2nc(S(=O)(=O)c3ccc(C)cc3)c(NCCCOC(C)C)s2)cc1 | 2.24µM*
COc1ccc(C(=O)N2CC(c3nnc(-c4ccc(C)cc4)o3)C3(CCOCC3)C2)cc1 (stereo not given) | -24.9%
CC(C)N1C(=O)C2(CCCCC2)C1C(=O)N1CCN(c2ccccc2F)CC1 (stereo not given) | -29.3%
CC(C)CCNC[C@H]1O[C@H](Cc2cc(-c3ccc(F)cc3)on2)CC[C@@H]1O | 3.55µM*
COc1ccccc1CCC(=O)N1C[C@@H](CO)[C@H](NC(C)=O)C1 | 6.1%
COc1ccc(-c2noc(Nc3ccc(C)c(C)c3)n2)cc1 | -13.0%
Cc1nc(C)c(C(=O)N2CCC(Cc3nc(C4CC4)n[nH]3)CC2)s1 | 15.8%
O=C(Cc1ccsc1)N1CCC2(CCCN(CC3CCC3)C2=O)C1 (stereo not given) | -2.9%
CS(=O)(=O)N1CCCCCCNC(=O)[C@@H]2CCC[C@@H]21 | 18.8%
COc1ccccc1N1CCN(C(=O)c2cn(CC(C)C)c(=O)c3c2c2ccccc2n3C)CC1 | 7.94µM*
Cc1noc2c(-c3ccc(N4CCOCC4)cc3)cc(-c3ccccc3)nc12 | i
O=C(c1ccncc1)N1CCC(N2C(=O)C3(CCCC3)C2c2ccccc2)CC1 (stereo not given) | i
COCCNC(=O)c1ccc(OC2CCN(C(C)CCSC)CC2)c(Cl)c1 (stereo not given) | 11.2µM*
CCCC(=O)N1CCc2cc(OC)c(OC)cc2C1COc1ccc(C(=O)OC)cc1 (stereo not given) | 10µM*
C[S+](=O)([O-])N1CCN(c2cccc(C=O)c2)C(=O)C1 | 2.6%[44.1 µM]
O=C(Nc1ccccc1F)N1CCC(Oc2ncccc2C(=O)N2CCOCC2)C1 (stereo not given) | 60.6%
O=C([C@@H]1C[C@H](F)CN1C(=O)Nc1ccc(F)cc1)N1CCCCC1 | 1.9%
COc1ccc(CCNC(=O)c2c(Nc3ccccc3C)sc(C(=O)c3ccccc3)c2N)cc1OC | i
C=CCn1cc2c3c(cccc31)[C@H](CC(C)C)N[C@H](C(=O)NC1CCC1)C2 | 12.6µM*
COc1ccc(-c2noc(N3CCC(C(=O)N4CCN(c5cccc(C)c5C)CC4)CC3)n2)cc1 | 32.4%
Cc1n[nH]c(C)c1CCC(=O)N1CCC(C2CCN(S(C)(=O)=O)CC2)C1 (stereo not given) | 3.2%
Cc1ccc(CN(Cc2cccn2-c2nnc(N3CCCC3=O)s2)C(=O)Nc2ccccc2Cl)cc1 | 11.2µM*
SMILES | Pf Dd2 inh
COC(=O)[C@H](Cc1ccc(OC)cc1)NC(=O)[C@@H]1CN(C(=O)NC(C)C)CCN1C(=O)C1CCCCC1 | -2.9%
COc1ccc(C(=O)NCCn2ccn3nc(-c4cc(C)ccc4C)cc3c2=O)c(OC)c1 | -1.5%
Cc1cccc(-c2noc([C@@H]3Cc4nc[nH]c4CN3C(=O)Nc3cccc(C#N)c3)n2)c1 | -26.7%[44.1 µM]
COCCN1CCNc2nc(COc3cccc(C(F)(F)F)c3)n(Cc3ccccc3)c2C1=O | i
N#Cc1cccc(NC(=O)NC[C@H]2C[C@@H]3CCN2C[C@@H]3CN2CCN(c3ccc(F)cc3)CC2)c1 | i
COc1cccc(NC(=O)c2cnn(-c3ccccc3)c2-n2cccc2)c1 | -26.6%
O=C(Cc1cccc(F)c1)NCc1nnc2cc(-c3nc(C4CC4)no3)ccn12 | i
CCC(=O)N1CCCN(C)c2ccccc21 | 16.3%
CCCCn1cc(S(=O)(=O)c2ccc(F)cc2)c(=O)c2ccccc21 | 18.1%
COCCn1c(C)cc(C(=O)N2C[C@@H](CO)[C@H](c3ccccn3)C2)c1C | 11.9%
CCC(C)n1c(C(C)CC(=O)Cc2ccccc2)nc2cccnc21 (stereo not given) | -24.6%
O=C(C1CCC1)N1CC[C@H]2COC(=O)N2c2cc(F)ccc2C1 | -2.3%[44.1 µM]
O=C1Cc2c(-c3ccc4c(c3)OCO4)n[nH]c2CN1Cc1ccccc1 | -17.3%[44.1 µM]
COc1cccc(CNCC2(COc3ccccc3)C[C@@H](O)[C@@H](O)C2)c1 (stereo not given in full) | 3.98µM*
COCC(=O)N[C@@H]1CN(S(=O)(=O)Cc2ccccc2)CC[C@@H]1c1nc(C)no1 | -11.8%[5.79 µM]
COc1ccc(F)c(CN2CCCN3CCC[C@H]3C2)c1Cl | 12.6µM*
CCN1C(=O)C2CC3(CCN(C(=O)c4c(C)noc4C)CC3)CN2C1=O (stereo not given) | 12.3%
COc1ccc(CN2C(=O)[C@@H]3C[C@@H](O)CN3C3(CN(C4CCCC4)C3)C2=O)cc1 | -7.4%[44.1 µM]
CCNC(=O)N(C1CC1)C1CCOC2(CCN(C(=O)NCc3ccc(C)cc3)CC2)C1 (stereo not given) | -2.1%
COc1ccc(F)cc1-c1ccc(CN)cc1 | -16.1%[44.1 µM]
CCOC(=O)c1c(C)sc(-c2c(-c3ccc(OC)c(F)c3)[nH]c3c2c(=O)[nH]c(=O)n3C)c1O | 428.2%[5.79 µM]
CNC(=O)c1c(NC(=O)Cc2coc3ccc(OC)cc23)sc2c1CCCC2 | -19.2%
COc1ccc(-c2noc([C@@H]3Cc4nc[nH]c4CN3C(=O)CSCC(=O)O)n2)cc1 | i
Cc1cc(C(=O)N(CCC(=O)NCc2ccccc2)CCC(C)C)c(C)o1 | -14.8%
COc1ccc(C(=O)N2CCCC(CN3CCOCC3)CC2)cc1OC (stereo not given) | -2.2%
SMILES | Pf Dd2 inh
Cc1cc(Cl)ccc1OCC(=O)N1CCC(c2n[nH]c(=O)n2-c2ccccc2)CC1 | i
Cc1ccc(Cl)cc1N1CCN(S(=O)(=O)c2ccc3[nH]c4c(c3c2)CCCC4)CC1 | -24.7%
CCc1nnc2ccc(NCc3ccc(F)cc3)nn12 | 7.08µM*
COc1ccc(-c2cn3c(n2)sc2cc(C(=O)NCCCN4CCCCC4)ccc23)cc1 | 1.12µM*
CC(=O)N1Cc2ccccc2CC2(CCN(CC3CCNC3)CC2)C1 (stereo not given) | 12.9%
COc1cc(NC(=O)Cn2c(C)cc3nc4n(c(=O)c32)CCCCC4)cc(OC)c1OC | i
COC[C@@H]1CN(Cc2c(C)noc2C)C[C@H]1C(=O)NC1CC1 | -2.0%
COc1ccc(Cl)cc1S(=O)(=O)N1CCC(OC2CCN(C)CC2)CC1 | 3.16µM*
CCOC(=O)N1CCc2c(sc3c2C(=O)NC(c2cc(OC)c(O)c(OC)c2)N3)C1 (stereo not given) | -14.7%
Cc1ccc(CN2CCc3nc(N4CCOCC4)[nH]c(=O)c3CC2)cc1C | i[5.79 µM]
COc1ccc(S(=O)(=O)c2c(O)c3ccc(C(=O)NCc4ccc(Cl)cc4)cc3[nH]c2=O)cc1 | -3.5%
CN1CCN(C(=O)CCc2nc(C3CCCN3C(=O)NCCc3ccccc3)no2)CC1 (stereo not given) | -22.2%
Cc1ccc(Nc2sc(C(=O)c3ccccc3)c(N)c2S(=O)(=O)c2ccccc2)c(C)c1 | 10µM*
O=C(c1ccc2ccccc2n1)N1CCCC(Cc2noc(C3CC3)n2)C1 (stereo not given) | 28.4%
CCn1cc(S(=O)(=O)c2ccc(OC)cc2)c(=O)c2cc(F)c(N3CCCCCC3)cc21 | -23.9%
COc1ccc(C(=O)N2CCCC(O)(CN3CCCC3)C2)c(OC)c1 (stereo not given) | -7.8%
C=Cc1ccc(CSc2nc(-c3ccccc3Cl)nc3c2Cc2c(CO)cnc(C)c2O3)cc1 | 6.31µM*
COCCNC(=O)C1Cn2cccc2C(=O)N1Cc1ccccc1 (stereo not given) | 10.7%
CCc1ccccc1Nc1nn2c(=O)c3ccc(C(=O)NCc4ccccc4Cl)cc3nc2s1 | 11.2µM*

Compound activity deposited in PubChem by National Center for Advancing Translational Sciences (NCATS).
